Out of some 5,500 compounds screened, about 2,000 (36%) were called active. Inconclusive results (about 18%) are left out. Cut-off read from the data, not from the text of the source: active = normalized growth mostly below about 0.91 (no sharp cut-off); inconclusive = no clear call, values can overlap the other calls; inactive = mostly above about 0.92. Some of the results follow.
Assay: chemical genetic growth profiling, strain panel (AID 1159580);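 note: tested at 20 µM; growth read once vehicle control cultures reached saturation at 30 °C; 1 = growth at the plate median or of vehicle wells; lower values mean less growth of the strain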
Settings: growth OD
[1] = S. cerevisiae deletion strains, locus YAL013W, strain DEP1, hits give low values
[2] = S. cerevisiae deletion strains, locus YBR229C, strain ROT2, hits give low values
[3] = S. cerevisiae deletion strains, locus YDL101C, strain DUN1, hits give low values
[4] = S. cerevisiae deletion strains, locus YDR150W, strain NUM1, hits give low values
[5] = S. cerevisiae deletion strains, locus YEL061C, strain CIN8, hits give low values
[6] = S. cerevisiae deletion strains, locus YGR078C, strain PAC10, hits give low values
[7] = S. cerevisiae deletion strains, locus YHR030C, strain SLT2, hits give low values
[8] = S. cerevisiae deletion strains, locus YHR087W, strain rtc3, hits give low values
[9] = S. cerevisiae deletion strains, locus YJL187C, strain SWE1, hits give low values
[10] = S. cerevisiae deletion strains, locus YJR043C, strain POL32, hits give low values
[11] = S. cerevisiae deletion strains, locus YJR075W, strain HOC1, hits give low values
[12] = S. cerevisiae deletion strains, locus YKL190W, strain CNB1, hits give low values
[13] = S. cerevisiae deletion strains, locus YLR039C, strain RIC1, hits give low values
[14] = S. cerevisiae deletion strains, locus YLR058C, strain SHM2 (second series), hits give low values
[15] = S. cerevisiae deletion strains, locus YLR085C, strain ARP6, hits give low values
[16] = S. cerevisiae deletion strains, locus YLR262C, strain YPT6, hits give low values
[17] = S. cerevisiae deletion strains, locus YML094W, strain GIM5, hits give low values
[18] = S. cerevisiae deletion strains, locus YMR219W, strain ESC1, hits give low values
[19] = S. cerevisiae deletion strains, locus YMR263W, strain SAP30, hits give low values
[20] = S. cerevisiae deletion strains, locus YMR307W, strain GAS1, hits give low values
[21] = S. cerevisiae deletion strains, locus YNL128W, strain TEP1, hits give low values
[22] = S. cerevisiae deletion strains, locus YNL153C, strain GIM3, hits give low values
[23] = S. cerevisiae deletion strains, locus YNL298W, strain CLA4 (second series), hits give low values
[24] = S. cerevisiae deletion strains, locus YNL322C, strain KRE1, hits give low values
[25] = S. cerevisiae deletion strains, locus YNR030W, strain Alg12, hits give low values
[26] = S. cerevisiae deletion strains, locus YPL055C, strain LGE1, hits give low values
[27] = S. cerevisiae deletion strains, locus YPL241C, strain CIN2, hits give low values
[28] = S. cerevisiae deletion strains, locus YPR135W, strain CTF4, hits give low values
[29] = S. cerevisiae strains, strain wild type, hits give low values

Measured: normalized growth

O=C1c2cccc3c([N+](=O)[O-])ccc(c23)C(=O)N1Cc1ccco1
inactive: [2] 0.94 | [8] 0.974 | [9] 0.995 | [11] 0.97 | [12] 0.934 | [13] 0.852 | [14] 0.972 | [16] 0.815 | [18] 0.98 | [20] 0.739 | [21] 0.958 | [24] 0.997 | [29] 0.935
active: [1] 0.81 | S. cerevisiae deletion strains, locus YCL061C, strain MRC1, hits give low values 0.896 | [3] 0.873 | [4] 0.763 | [5] 0.909 | [6] 0.879 | [7] 0.321 | [10] 0.791 | [15] 0.341 | [17] 0.797 | [19] 0.796 | [22] 0.899 | [23] 0.753 | [25] 0.559 | [26] 0.628 | [27] 0.634 | [28] 0.382

Cc1nc2c([nH]1)c(=O)n(C)c(=O)n2Cc1ccco1
inactive: [1] 1.04 | S. cerevisiae deletion strains, locus YAL040C, strain CLN3, hits give low values 1 | S. cerevisiae deletion strains, locus YCL061C, strain MRC1 (second series), hits give low values 1.01 | [4] 1 | S. cerevisiae deletion strains, locus YDR363W, strain ESC2, hits give low values 1.03 | S. cerevisiae deletion strains, locus YER002W, strain NOP16, hits give low values 0.998 | [20] 1.02 | S. cerevisiae deletion strains, locus YNL175C, strain NOP13, hits give low values 1.01 | S. cerevisiae deletion strains, locus YNL197C, strain WHI3, hits give low values 1.01 | S. cerevisiae deletion strains, locus YNL224C, strain SQS1, hits give low values 0.995 | [24] 1.02 | S. cerevisiae deletion strains, locus YOR083W, strain WHI5 (second series), hits give low values 1.05 | [26] 1.01

O=C1c2cccc3cc([N+](=O)[O-])cc(c23)C(=O)N1CCO
inactive: [1] 0.992 | [2] 1.02 | [3] 0.974 | [4] 0.995 | [5] 1.01 | [6] 0.988 | [7] 1.04 | [8] 1.02 | [9] 0.984 | [10] 0.995 | [11] 1.02 | [12] 1.02 | [13] 1.03 | [14] 1.01 | [15] 0.908 | [16] 1.05 | [17] 0.976 | [18] 1.01 | [19] 0.984 | [21] 1 | [22] 1.02 | [23] 0.975 | [24] 1.01 | [25] 0.985 | [26] 0.991 | [27] 1.01 | [28] 0.89 | [29] 1.01

CC1/C(=N\O)C[C@@H]2C[C@H]1C2(C)C (stereo not given in full)
inactive: [1] 1.01 | S. cerevisiae deletion strains, locus YBR021W, strain FUR4, hits give low values 1.01 | [2] 1.01 | S. cerevisiae deletion strains, locus YCL029C, strain bik1, hits give low values 0.994 | S. cerevisiae deletion strains, locus YDL035C, strain GPR1, hits give low values 0.993 | S. cerevisiae deletion strains, locus YDL074C, strain BRE1, hits give low values 1.04 | [3] 1.02 | S. cerevisiae deletion strains, locus YDL134C, strain PPH21, hits give low values 1.01 | S. cerevisiae deletion strains, locus YDL185W, strain tfp1, hits give low values 1.02 | S. cerevisiae deletion strains, locus YDL192W, strain arf1, hits give low values 1.03 | S. cerevisiae deletion strains, locus YDR101C, strain arx1, hits give low values 0.981 | S. cerevisiae deletion strains, locus YDR162C, strain NBP2, hits give low values 1.02 | S. cerevisiae deletion strains, locus YDR318W, strain mcm21, hits give low values 1.04 | S. cerevisiae deletion strains, locus YDR388W, hits give low values 1.02 | S. cerevisiae deletion strains, locus YDR502C, strain sam2, hits give low values 1.02 | S. cerevisiae deletion strains, locus YER110C, hits give low values 1.01 | S. cerevisiae deletion strains, locus YER155C, strain BEM2, hits give low values 1.01 | S. cerevisiae deletion strains, locus YER167W, strain BCK2, hits give low values 1.01 | S. cerevisiae deletion strains, locus YGL078C, strain dbp3, hits give low values 1.02 | S. cerevisiae deletion strains, locus YGL086W, strain mad1, hits give low values 0.999 | S. cerevisiae deletion strains, locus YGL248W, strain PDE1, hits give low values 1.03 | [6] 1.03 | S. cerevisiae deletion strains, locus YGR135W, strain pre9, hits give low values 1.04 | S. cerevisiae deletion strains, locus YGR252W, strain gcn5, hits give low values 1.01 | [7] 1.03 | S. cerevisiae deletion strains, locus YHR079C, strain IRE1 (second series), hits give low values 1.03 | S. cerevisiae deletion strains, locus YHR079C, strain IRE1, hits give low values 1.04 | S. cerevisiae deletion strains, locus YHR094C, strain hxt1, hits give low values 1.01 | S. cerevisiae deletion strains, locus YHR129C, strain ARP1, hits give low values 1.01 | S. cerevisiae deletion strains, locus YHR200W, strain rpn10, hits give low values 1.03 | S. cerevisiae deletion strains, locus YIL066C, strain RNR3, hits give low values 1.01 | S. cerevisiae deletion strains, locus YIL073C, strain SPO22, hits give low values 1.05 | S. cerevisiae deletion strains, locus YIL125W, strain kgd1, hits give low values 1.02 | S. cerevisiae deletion strains, locus YIR030C, strain dcg1, hits give low values 1.02 | S. cerevisiae deletion strains, locus YJL095W, strain BCK1, hits give low values 1.04 | S. cerevisiae deletion strains, locus YJL134W, strain LCB3, hits give low values 1.02 | S. cerevisiae deletion strains, locus YJL168C, strain set2, hits give low values 1.01 | S. cerevisiae deletion strains, locus YJL187C, strain SWE1 (second series), hits give low values 1.03 | [10] 0.994 | S. cerevisiae deletion strains, locus YJR066W, strain TOR1, hits give low values 0.95 | [11] 1.03 | S. cerevisiae deletion strains, locus YKL009W, strain mrt4, hits give low values 0.995 | S. cerevisiae deletion strains, locus YKL068W, hits give low values 1.02 | S. cerevisiae deletion strains, locus YKL085W, strain MDH1 (second series), hits give low values 1.02 | S. cerevisiae deletion strains, locus YKL085W, strain MDH1, hits give low values 1.02 | [12] 1.01 | S. cerevisiae deletion strains, locus YKR001C, strain vps1, hits give low values 1.05 | [13] 1.09 | S. cerevisiae deletion strains, locus YLR058C, strain SHM2, hits give low values 1.02 | S. cerevisiae deletion strains, locus YLR102C, strain apc9, hits give low values 1.05 | S. cerevisiae deletion strains, locus YLR113W, strain HOG1, hits give low values 1.05 | [16] 1.1 | S. cerevisiae deletion strains, locus YLR268W, strain sec22, hits give low values 1.02 | S. cerevisiae deletion strains, locus YLR371W, strain rom2, hits give low values 1.04 | S. cerevisiae deletion strains, locus YLR418C, strain cdc73, hits give low values 1.06 | S. cerevisiae deletion strains, locus YML016C, strain PPZ1, hits give low values 1.02 | S. cerevisiae deletion strains, locus YML032C, strain rad52, hits give low values 1.02 | S. cerevisiae deletion strains, locus YML124C, strain tub3, hits give low values 1.01 | S. cerevisiae deletion strains, locus YMR078C, strain ctf18, hits give low values 1.03 | S. cerevisiae deletion strains, locus YMR223W, strain ubp8, hits give low values 1.02 | [20] 1.06 | S. cerevisiae deletion strains, locus YNL067W, strain RPL9B, hits give low values 1.02 | S. cerevisiae deletion strains, locus YNL183C, strain NPR1, hits give low values 0.951 | S. cerevisiae deletion strains, locus YNL233W, strain BNI4, hits give low values 1.03 | S. cerevisiae deletion strains, locus YNL250W, strain rad50, hits give low values 1.05 | S. cerevisiae deletion strains, locus YNL271C, strain bni1, hits give low values 1.02 | S. cerevisiae deletion strains, locus YNL298W, strain CLA4, hits give low values 1.02 | S. cerevisiae deletion strains, locus YNL307C, strain MCK1, hits give low values 1.01 | S. cerevisiae deletion strains, locus YNR052C, strain pop2, hits give low values 1.03 | S. cerevisiae deletion strains, locus YOL012C, strain htz1 1.25 | S. cerevisiae deletion strains, locus YOL147C, strain pex11, hits give low values 1.01 | S. cerevisiae deletion strains, locus YOR061W, strain CKA2, hits give low values 1.02 | S. cerevisiae deletion strains, locus YOR069W, strain VPS5, hits give low values 1.01 | S. cerevisiae deletion strains, locus YOR136W, strain idh2, hits give low values 1 | S. cerevisiae deletion strains, locus YOR144C, strain elg1, hits give low values 1.01 | S. cerevisiae deletion strains, locus YOR184W, strain ser1, hits give low values 0.926 | S. cerevisiae deletion strains, locus YOR231W, strain MKK1, hits give low values 1.02 | S. cerevisiae deletion strains, locus YOR316C, strain cot1, hits give low values 1.03 | S. cerevisiae deletion strains, locus YPL256C, strain CLN2, hits give low values 1.05 | S. cerevisiae deletion strains, locus YPR119W, strain clb2, hits give low values 1.03 | S. cerevisiae deletion strains, locus YPR141C, strain kar3, hits give low values 1.02 | S. cerevisiae deletion strains, locus YPR163C, strain tif3, hits give low values 1.03 | S. cerevisiae deletion strains, locus YPR167C, strain met16, hits give low values 1.03 | S. cerevisiae deletion strains, strain wtn01, hits give low values 0.995
